From PubChem BioAssay AID449762 (Southern Research Specialized Biocontainment Screening …, 2010)
The whole screen tested about 330,000 compounds, of which about 1,900 (0.58%) were called active. Another 4% or so got no clear call; they are omitted. These entries were drawn from the full list. Potency and affinity values are given separately. Values without a mark were called inactive. Cut-off read from the data, not from the text of the source: inconclusive = inhibition above about 70% without an active follow-up result; inactive = below that.

Experiment: M. tuberculosis growth inhibition, HTS (AID 449762);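 note: bacterial growth assessed after seven days of incubation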
Conditions: M. tuberculosis H37Rv growth inhibition, 7H9 media; at 25 µM; active compounds read high
In the case of `O=C(NCC(c1cccnc1)N1CCN(c2ccc(F)cc2)CC1)Oc1ccccc1` (stereo not drawn), the inhibition is reported as -8.33%. With `CCc1cccc(NC(=O)CCCN2C(=O)NC(C)(C)C2=O)c1` the inhibition was -11.7%. `C[C@@H]1CCCCCCCCC(=O)OCCN(C(=O)OC(C)(C)C)[C@H](C)CCCCCCCCC(=O)OCCN(C(=O)OC(C)(C)C)[C@H](C)CCCCCCCCC(=O)OCCN(C(=O)OC(C)(C)C)[C@H](C)CCCCCCCCC(=O)OCCN1C(=O)OC(C)(C)C` gave an inhibition of -0.93%. Compound `C[C@@H]1CCCCCCCCC(=O)OCCN(C(=O)OC(C)(C)C)[C@H](C)CCCCCCCCC(=O)OCCN1C(=O)OC(C)(C)C` has an inhibition of 3.06%. For `COc1ccc(N2CCN(C(=O)CCNS(=O)(=O)c3ccc(C)cc3)CC2)cc1`, the inhibition was -1.98%. Compound `C[C@H](NC(=O)N1CCn2c1nc1ccccc12)C(=O)N1CCCCC1` has an inhibition of -4.78%. For `CN(CCOc1ccccc1)C(=O)C1CCC(=O)N(CCCN2CCOCC2)C1` (stereo not drawn), the inhibition was 14.5%. `Nc1nc2ccccc2n1CCOc1ccc(F)cc1` gave an inhibition of 41.5%. For `Nc1nc2ccccc2n1CCOc1ccc(Cl)cc1`, the inhibition was 9.81%. Work on `CN(C)S(=O)(=O)c1cc(NC(=O)CN2CCN(c3ccccc3)CC2)ccc1Cl` yielded an inhibition of 1.87%. `CN=C1NN=C(c2cc(C)n(-c3c(C)n(C)n(-c4ccccc4)c3=O)c2C)CS1` gave an inhibition of 10.5%. `CCN=C1NN=C(c2c[nH]c3ccccc23)CS1` gave an inhibition of 0.3%. With `Cc1cc(C2=NNC(=NC3CC3)SC2)c(C)n1-c1c(C)n(C)n(-c2ccccc2)c1=O` the inhibition was 0.5%. For `c1ccc2c(C3=NNC(=NC4CC4)SC3)c[nH]c2c1`, the inhibition was -4.02%. Work on `COc1ccc(CC(=O)Nc2ccc(C#N)c(Cl)c2)cc1S(=O)(=O)N1CCOCC1` yielded an inhibition of 3.7%. Compound `COc1ccnc(Oc2ccc(F)cc2)c1C(=O)N/C=N/OCc1cccc(F)c1` has an inhibition of 24.6%. For `CC(=O)N1CCN(c2nc(C)nc3sc4c(c23)CCC(C)C4)CC1` (stereo not drawn), the inhibition was -0.41%. In the case of `CC(C)(C)C1CCc2c(sc3nc(SCC(=O)O)nc(N)c23)C1` (stereo not drawn), the inhibition is reported as 6.02%. With `Cc1nc(N2CCN(C(=O)c3cnccn3)CC2)c2c3c(sc2n1)CC(C(C)(C)C)CC3` (stereo not drawn) the inhibition was -2.07%. In the case of `NC(=O)CSc1nc(N)c2c3c(sc2n1)CCCCC3`, the inhibition is reported as 42.6%. Compound `CCCSc1nnc2n(C)c(=O)c3c4c(sc3n12)CCC4` has an inhibition of 9.4%. With `C=C(C)CSc1nnc2n(C)c(=O)c3c4c(sc3n12)CCC4` the inhibition was 4.7%. For `CC(C)(C)[C@H]1COC(=O)[C@@H](Cc2ccc(F)cc2)C/C=C\C[C@@H](CC(=O)N[C@@H](CO)Cc2ccccc2)C(=O)N1`, the inhibition was -8.38%.
